Data taken from PubChem BioAssay AID1159580 (chemical genetic matrix, 2015).
Values joined by “and” are separate entries in the source; they are usually repeats but may differ in a detail not shown here. Equal values may be shown once. Screen size: about 5,500 compounds; about 2,000 (36%) were called active. Not shown: some 18% with an inconclusive outcome. No stated cut-off is given here; in the data, active means normalized growth mostly below about 0.91 (no sharp cut-off); inconclusive means no clear call, values can overlap the other calls; inactive means mostly above about 0.92. The list shows a part of the results.

Test: chemical genetic growth profiling, strain panel (AID 1159580);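 further: tested at 20 µM; growth read once vehicle control cultures reached saturation at 30 °C; 1 = growth at the plate median or of vehicle wells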
Conditions: S. cerevisiae deletion strains, growth OD
[1] = locus YHR030C, strain SLT2, stronger effect = lower value
[2] = locus YHR079C, strain IRE1, stronger effect = lower value
[3] = locus YJL095W, strain BCK1, stronger effect = lower value
[4] = locus YJR066W, strain TOR1, stronger effect = lower value
[5] = locus YLR113W, strain HOG1, stronger effect = lower value
[6] = locus YNL183C, strain NPR1, stronger effect = lower value
[7] = locus YOR231W, strain MKK1, stronger effect = lower value
[8] = locus YPL256C, strain CLN2, stronger effect = lower value

Measured: normalized growth

COc1cc(C)c2c(c1C=O)Oc1c(c(C)c(O)c3c1C(O)OC3=O)OC2=O (stereo unspecified)
inactive: locus YAL013W, strain DEP1, stronger effect = lower value 1 | locus YAL021C, strain ccr4, stronger effect = lower value 1.01 | locus YAL026C, strain drs2, stronger effect = lower value 1.02 | locus YAL030W, strain snc1, stronger effect = lower value 1.02 | locus YBL061C, strain skt5, stronger effect = lower value 1.02 | locus YBR009C, strain hhf1, stronger effect = lower value 1.03 | locus YBR021W, strain FUR4, stronger effect = lower value 1.01 | locus YBR023C, strain chs3, stronger effect = lower value 1.05 | locus YBR171W, strain sec66, stronger effect = lower value 1.02 | locus YBR229C, strain ROT2, stronger effect = lower value 0.949 | locus YBR231C, strain swc5, stronger effect = lower value 1.01 | locus YBR279W, strain paf1, stronger effect = lower value 1.01 | locus YCL011C, strain gbp2, stronger effect = lower value 1.03 | locus YCL016C, strain dcc1, stronger effect = lower value 1.03 | locus YCL029C, strain bik1, stronger effect = lower value 0.984 | locus YCL061C, strain MRC1, stronger effect = lower value 1.02 | locus YCL069W, strain vba3, stronger effect = lower value 1.01 | locus YCR088W, strain abp1, stronger effect = lower value 1.01 | locus YDL005C, strain med2, stronger effect = lower value 0.946 | locus YDL035C, strain GPR1, stronger effect = lower value 0.965 | locus YDL040C, strain nat1, stronger effect = lower value 1.01 | locus YDL074C, strain BRE1, stronger effect = lower value 0.959 | locus YDL101C, strain DUN1, stronger effect = lower value 0.99 | locus YDL185W, strain tfp1, stronger effect = lower value 0.972 | locus YDL192W, strain arf1, stronger effect = lower value 0.984 | locus YDR001C, strain nth1, stronger effect = lower value 1.01 | locus YDR069C, strain doa4, stronger effect = lower value 1 | locus YDR101C, strain arx1, stronger effect = lower value 0.981 | locus YDR137W, strain rgp1, stronger effect = lower value 1.06 | locus YDR150W, strain NUM1, stronger effect = lower value 0.994 | locus YDR159W, strain sac3, stronger effect = lower value 1.02 | locus YDR162C, strain NBP2, stronger effect = lower value 0.941 | locus YDR195W, strain ref2 0.924 | locus YDR297W, strain sur2, stronger effect = lower value 1.01 | locus YDR318W, strain mcm21, stronger effect = lower value 1 | locus YDR334W, strain swr1, stronger effect = lower value 1 | locus YDR335W, strain msn5, stronger effect = lower value 1.01 | locus YDR388W, stronger effect = lower value 0.997 | locus YDR392W, strain spt3, stronger effect = lower value 1 | locus YDR502C, strain sam2, stronger effect = lower value 1.04 | locus YEL003W, strain gim4, stronger effect = lower value 1.02 | locus YEL037C, strain rad23, stronger effect = lower value 1.02 | locus YEL061C, strain CIN8 (second series), stronger effect = lower value 1 | locus YEL061C, strain CIN8, stronger effect = lower value 0.974 | locus YER015W, strain faa2, stronger effect = lower value 1.01 | locus YER016W, strain bim1, stronger effect = lower value 1.02 | locus YER110C, stronger effect = lower value 0.981 | locus YER111C, strain swi4, stronger effect = lower value 1.01 | locus YER155C, strain BEM2 (second series), stronger effect = lower value 1.02 | locus YER155C, strain BEM2, stronger effect = lower value 0.995 | locus YER167W, strain BCK2, stronger effect = lower value 0.986 | locus YFR010W, strain ubp6, stronger effect = lower value 1.02 | locus YGL078C, strain dbp3, stronger effect = lower value 1.02 | locus YGL086W, strain mad1, stronger effect = lower value 1.01 | locus YGL167C, strain pmr1, stronger effect = lower value 1.01 | locus YGL173C, strain kem1, stronger effect = lower value 1.03 | locus YGL227W, strain vid30, stronger effect = lower value 1.02 | locus YGL240W, strain doc1, stronger effect = lower value 1.08 | locus YGL248W, strain PDE1, stronger effect = lower value 1.02 | locus YGL253W, strain hxk2, stronger effect = lower value 1.02 | locus YGR135W, strain pre9, stronger effect = lower value 1.06 | locus YGR252W, strain gcn5, stronger effect = lower value 1.05 | locus YHR013C, strain ard1, stronger effect = lower value 1.05 | locus YHR027C, strain rpn1, stronger effect = lower value 1.01 | [1] 0.992 and 0.99 | locus YHR079C, strain IRE1 (second series), stronger effect = lower value 0.991 | [2] 0.994 | locus YHR094C, strain hxt1, stronger effect = lower value 0.982 | locus YHR129C, strain ARP1, stronger effect = lower value 0.984 | locus YHR142W, strain chs7, stronger effect = lower value 1.05 | locus YHR200W, strain rpn10, stronger effect = lower value 0.999 | locus YIL066C, strain RNR3, stronger effect = lower value 0.97 | locus YIL073C, strain SPO22, stronger effect = lower value 1.06 | locus YIL125W, strain kgd1, stronger effect = lower value 0.984 | locus YIR030C, strain dcg1, stronger effect = lower value 0.982 | locus YJL092W, strain hpr5, stronger effect = lower value 1.01 | locus YJL095W, strain BCK1 (second series), stronger effect = lower value 1.02 | [3] 1.08 and 0.976 | locus YJL115W, strain asf1, stronger effect = lower value 1 | locus YJL129C, strain trk1, stronger effect = lower value 1.03 | locus YJL134W, strain LCB3, stronger effect = lower value 0.986 | locus YJL154C, strain vps35, stronger effect = lower value 1.02 | locus YJL164C, strain tpk1, stronger effect = lower value 1.03 | locus YJL166W, strain qcr8, stronger effect = lower value 1.03 | locus YJL168C, strain set2, stronger effect = lower value 0.993 | locus YJL187C, strain SWE1 (second series), stronger effect = lower value 0.988 | locus YJL187C, strain SWE1, stronger effect = lower value 1.02 | [4] 0.919 | locus YKL009W, strain mrt4, stronger effect = lower value 0.948 | locus YKL068W, stronger effect = lower value 0.983 | locus YKL085W, strain MDH1 (second series), stronger effect = lower value 0.968 | locus YKL085W, strain MDH1, stronger effect = lower value 0.968 | locus YKL160W, strain elf1, stronger effect = lower value 1.03 | locus YKL190W, strain CNB1, stronger effect = lower value 0.989 | locus YKR001C, strain vps1, stronger effect = lower value 0.991 | locus YKR026C, strain gcn3, stronger effect = lower value 1.01 | locus YKR091W, strain srl3, stronger effect = lower value 1.01 | locus YLL001W, strain dnm1, stronger effect = lower value 1.01 | locus YLL026W, stronger effect = lower value 1.02 | locus YLL041C, strain sdh2, stronger effect = lower value 1.01 | locus YLR027C, strain aat2, stronger effect = lower value 1 | locus YLR039C, strain RIC1, stronger effect = lower value 1.01 | locus YLR058C, strain SHM2, stronger effect = lower value 0.966 | locus YLR102C, strain apc9, stronger effect = lower value 0.986 | [5] 0.956 | locus YLR221C, strain rsa3, stronger effect = lower value 1.03 | locus YLR258W, strain gsy2, stronger effect = lower value 1.03 | locus YLR262C, strain YPT6 (second series), stronger effect = lower value 1.06 | locus YLR268W, strain sec22, stronger effect = lower value 0.975 | locus YLR320W, strain mms22, stronger effect = lower value 1.06 | locus YLR330W, strain CHS5, stronger effect = lower value 0.983 | locus YLR342W, strain FKS1 (second series), stronger effect = lower value 0.99 | locus YLR342W, strain FKS1, stronger effect = lower value 1.03 | locus YLR357W, strain rsc2, stronger effect = lower value 0.997 | locus YLR370C, strain arc18, stronger effect = lower value 1.02 | locus YLR371W, strain rom2, stronger effect = lower value 0.972 | locus YLR384C, strain iki3, stronger effect = lower value 1.01 | locus YLR418C, strain cdc73, stronger effect = lower value 1.05 | locus YML016C, strain PPZ1, stronger effect = lower value 0.985 | locus YML032C, strain rad52, stronger effect = lower value 0.985 | locus YML120C, strain ndi1, stronger effect = lower value 1.02 | locus YML124C, strain tub3, stronger effect = lower value 0.996 | locus YMR058W, strain fet3, stronger effect = lower value 0.996 | locus YMR078C, strain ctf18, stronger effect = lower value 0.995 | locus YMR125W, strain sto1, stronger effect = lower value 0.999 | locus YMR129W, stronger effect = lower value 1.01 | locus YMR205C, strain PFK2, stronger effect = lower value 1.03 | locus YMR223W, strain ubp8, stronger effect = lower value 1 | locus YMR231W, strain pep5, stronger effect = lower value 1.02 | locus YMR307W, strain GAS1, stronger effect = lower value 0.922 | locus YNL067W, strain RPL9B, stronger effect = lower value 1 | locus YNL071W, strain lat1, stronger effect = lower value 1.02 | locus YNL128W, strain TEP1, stronger effect = lower value 0.918 | [6] 0.935 | locus YNL209W, strain ssb2, stronger effect = lower value 1 | locus YNL233W, strain BNI4, stronger effect = lower value 1.02 | locus YNL248C, strain rpa49, stronger effect = lower value 1.05 | locus YNL250W, strain rad50, stronger effect = lower value 0.984 | locus YNL271C, strain bni1, stronger effect = lower value 0.989 | locus YNL298W, strain CLA4, stronger effect = lower value 0.987 | locus YNL307C, strain MCK1, stronger effect = lower value 1 | locus YNL322C, strain KRE1 (second series), stronger effect = lower value 1.01 | locus YNR049C, strain mso1, stronger effect = lower value 1.02 | locus YNR052C, strain pop2, stronger effect = lower value 1.02 | locus YOL012C, strain htz1 0.777 | locus YOL147C, strain pex11, stronger effect = lower value 0.991 | locus YOR001W, strain rrp6, stronger effect = lower value 1.03 | locus YOR061W, strain CKA2, stronger effect = lower value 0.952 | locus YOR069W, strain VPS5, stronger effect = lower value 0.992 | locus YOR070C, strain gyp1, stronger effect = lower value 1.01 | locus YOR080W, strain dia2, stronger effect = lower value 1.02 | locus YOR083W, strain WHI5, stronger effect = lower value 1.03 | locus YOR106W, strain vam3, stronger effect = lower value 1.03 | locus YOR136W, strain idh2, stronger effect = lower value 0.987 | locus YOR144C, strain elg1, stronger effect = lower value 0.99 | locus YOR184W, strain ser1, stronger effect = lower value 0.959 | [7] 0.975 | locus YOR265W, strain rbl2, stronger effect = lower value 1.01 | locus YOR270C, strain vph1, stronger effect = lower value 1.15 | locus YOR290C, strain snf2, stronger effect = lower value 1.01 | locus YOR316C, strain cot1, stronger effect = lower value 1 | locus YPL051W, strain arl3, stronger effect = lower value 1.04 | locus YPL055C, strain LGE1, stronger effect = lower value 0.899 | locus YPL078C, strain atp4, stronger effect = lower value 1.03 | locus YPL106C, strain sse1, stronger effect = lower value 1.02 | locus YPL240C, strain hsp82, stronger effect = lower value 1.01 | locus YPL241C, strain CIN2, stronger effect = lower value 0.995 | [8] 0.974 | locus YPR119W, strain clb2, stronger effect = lower value 1 | locus YPR141C, strain kar3, stronger effect = lower value 0.979 | locus YPR163C, strain tif3, stronger effect = lower value 1 | locus YPR167C, strain met16, stronger effect = lower value 1.02 | strain wtn01, stronger effect = lower value 0.976

CC(=O)Oc1cc(C)c2c(c1C=O)Oc1c(c(C)c(OC(C)=O)c3c1C(OC(C)=O)OC3=O)OC2=O (stereo unspecified)
inactive: [1] 0.877 | [2] 0.883 | [3] 0.905 | [4] 0.857 | [6] 0.853 | [7] 0.876 | [8] 0.829
active: [5] 0.821
